The whole screen tested about 310,000 compounds, of which about 11,000 (3.5%) were called active. Not shown: some 4% with an inconclusive outcome. Only a selection was taken, and actives are over-represented in it overall. Unmarked numbers belong to inactive results. Calls come from the whole dose curve; as a rule, active = well fitted inhibition curve with a large enough effect; inconclusive = small, poorly fitted or top-dose-only effect, or another doubt; inactive = no such curve, though single readings can be large or run the other way. Non-standard residues stand in square brackets, D forms with d. Residues, ends and D or L forms follow the SMILES beside them. ξ: configuration not given here. *: point of attachment. Cbz = O=C(OCc1ccccc1)*; ξL = CC(C)CC(N)C(=O)O; ξP = O=C(O)C1CCCN1

From PubChem BioAssay AID1490 (National Center for Advancing Translational Sciences (NCATS), 2009) come the findings set out here.
Potency is the fitted concentration of half-maximal effect.

For the experiment, the target named is 4'-phosphopantetheinyl transferase ffp (Bacillus subtilis) (UniProt Q9F4F7). Kind of experiment: qHTS Assay for Inhibitors of Bacillus subtilis Sfp phosphopantetheinyl transferase (PPTase).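 For largest response in the series, negative = inhibition: 0% = enzyme reaction without inhibitor and -100% = no enzyme wells.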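 Note: the enzyme is Sfp with the accession as filed and its product quenches rhodamine fluorescence.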 The following applies: Biochemical Sfp PPTase activity. From the text:
Assay Submitter: Michael Burkart, University of California, San Diego
Screening Center PI: Austin, C.P.
Screening Center: NIH Chemical Genomics Center [NCGC]
The covalent attachment of a phosphopantetheinyl (4'-PP) arm to a variety of synthases and other proteins is a key posttranslational protein modification. The 4'-PP is installed on the proteins post-translationally from coenzyme A (CoA) on a conserved serine residue by action of phosphopantetheinyl transferase (PPTase) enzymes. Phosphopantetheinylation is essential for synthase activity, and removal of the PPTase gene precludes natural product synthesis in microorganisms, or in the case of fatty acid biosynthesis, renders the organism unviable. PPTase enzymes belong to a distinct structural superfamily. Within bacteria, these enzymes are grouped into two classes based upon primary structure, the AcpS-Type and Sfp-Type PPTases.
Sfp-type PPTases, corresponding to an activator of surfactin production in Bacillus subtilis, are responsible for modifying type I polyketide and nonribosomal peptide synthases of prokaryotes. Sfp-type PPTases are responsible for the activation of a variety of pathogen-associated virulence factors. Among these compounds are toxins such as mycolactone from Mycobacterium ulcerans, siderophores such as vibriobactin from Vibrio cholerae or mycobactin from Mycobacterium tuberculosis, as well as the mycolic acids which form the waxy cell wall of Mycobacteria. The biosyntheses of these natural products are considered attractive targets for drug design.
In search of small molecule Sfp-PPTase inhibitors, a fluorescence quenching assay was developed for detection of Bacillus subtilis Sfp-PPTase enzymatic activity in a miniaturized high-throughput format. The consensus ybbr acceptor peptide […] was N-terminally labeled with Black Hole Quencher-2 (BHQ-2) and used in combination with rhodamine-labeled coenzyme A as a co-substrate.
Inhibition of Sfp-PPTase was detected by recording the fluorescence intensity change over a 30-minute reaction period at a 525 nm excitation and 598 nm emission. Reagents were supplied by Michael Burkart and Timothy Foley, University of California at San Diego.
This BioAssay deposition is for validation of the developed Sfp-PPtase assay.
Assay Buffer: 50 mM Hepes-Na pH 7.6, 10 mM MgCl2, 0.01% Nonidet P-40, and 0.01% BSA.
3 uL of Sfp-PPTase enzyme (final concentration 15 nM) and 1 uL of substrate mixture (final concentration for rhodamine-CoA and BHQ-2-YbbR 5 uM and 12.5 uM, respectively) dispensed in columns 1, 2, 5 - 48. Columns 1 and 2 used to generate neutral control (uninhibited reaction)
Three uL of reagents, consisting of buffer (in columns 3 and 4 as negative control) and Sfp-PPTase (in columns 1, 2, 5 - 48) were dispensed into 1,536-well Greiner black solid bottom plate. Compounds (23 nL) were transferred via Kalypsys pintool equipped with 1,536-pin array. The plate was incubated for 15 min at room temperature, followed by the addition of 1 uL substrate to start the reaction. The plate was then centrifuged at 1000 rpm for 15 seconds, and the fluorescence intensity recorded on a ViewLux High-throughput CCD imager (Perkin-Elmer) using standard BODIPY optics (525 nm excitation and 598 nm emission). The plate was then incubated for 30 minutes, and a second read on the ViewLux was performed. The fluorescence intensity difference over the 30-minute period was used to calculate the respective reaction rate for each well.
A general note: qHTS replaces the single test concentration by a dilution series.
Consider `CC(C)CC(NC(=O)C1CCCN1C(=O)[C@@H](C)NC(=O)OCc1ccccc1)C(=O)NCC(N)=O` (some centres undefined) (Cbz-[dA][ξP][ξL]G-NH2), for which the largest response in the series, negative = inhibition was 4.6%.
On the same count and under the same terms, with `Cc1ccsc1-c1cc(C(=O)O)c2c(ccc3ccccc32)n1` the figure was 5.93%; with `COC(=O)C1=C(C)N(c2ccc(Br)cc2)C(=O)/C1=C\c1ccco1`, -29.4%; with `CC(C)=CCCC(C)CN1CCC(n2nccc2NC(=O)c2ccccc2)CC1` (centres undefined), 9.72%.
As to `Cc1nc([N+](=O)[O-])cn1CC(=O)Nc1ccc(Cl)cc1`, the largest response in the series, negative = inhibition is 16.2%.
As for `COC(=O)CCc1ccccc1S(=O)(=O)N(CCC(=O)OC)Cc1ccccc1`, the largest response in the series, negative = inhibition is -14.7%.
On to `COc1ccc(S(=O)(=O)NCCc2cc3ccc(C)c(C)c3[nH]c2=O)cc1`, for which the largest response in the series, negative = inhibition is 8.17%.
Still for that read-out and setting: to `Cc1ccc2c(c1)N(CC(=O)NCCc1ccc(Cl)cc1)C(=O)c1cccnc1O2` belongs -4.46%.
As for `CC/C(C)=N/Nc1nc2sc3c(c2c(=O)[nH]1)CC(C)(C)OC3`, the Potency is 39.8 µM (active).
`COc1ccc(C(=O)CCC(=O)Nc2ccc(Cl)cc2)cc1`: the largest response in the series, negative = inhibition is 9.46%.
`O=c1[nH]c2c(c(=O)n1Cc1ccccc1)CCC2`: the largest response in the series, negative = inhibition is 4.99%.
With `O=C(NN1C(=O)C2C3C=CC(C4CC34)C2C1=O)c1ccc(Cl)cc1` (centres undefined), the largest response in the series, negative = inhibition was 27.6%.
Take `O=c1[nH]c2ccccc2n2c(-c3ccccc3)nnc12`: the Potency was 1.26 µM (active).
For the compound `O=C(O)c1cc([N+](=O)[O-])c(Nc2cccc3ccccc23)c([N+](=O)[O-])c1`, the largest response in the series, negative = inhibition is -7.55%.
As for `COc1ccc(CN2C3CCCC2CC(NC(=O)c2cccc(F)c2)C3)cc1` (centres undefined), the largest response in the series, negative = inhibition was 9.04%.
On to `CNS(=O)(=O)c1ccc(NC(=O)Nc2ccc3c(c2)OCO3)cc1`, for which the largest response in the series, negative = inhibition is -9.71%.
For `COc1cccc(C(=O)NC(=O)Nc2nc(C)cc(C(F)(F)F)n2)c1`, the largest response in the series, negative = inhibition was 14.9%.
On to `CCN(CC(=O)Nc1cccc(S(N)(=O)=O)c1)Cc1nc2ccccc2c(=O)[nH]1`, for which the Potency was 50.1 µM (active).
In the case of `COc1cc(OC)c2c(C)cc(=O)oc2c1C(CCN1CCCCC1)c1ccc(N(C)C)cc1` (centres undefined), the largest response in the series, negative = inhibition was -9.21%.
For the compound `OCCN1CCN(c2nnc(-c3ccccc3)c3ccccc23)CC1`, the largest response in the series, negative = inhibition was 21.7%.
Still for that read-out and setting: with `CCCCn1c(=S)[nH]c2ccccc2c1=O` the figure was 8.99%.
In the case of `S=c1[nH]nc(-c2ccco2)n1/N=C/c1ccc(Br)s1`, the largest response in the series, negative = inhibition was -25.9%.
Take `CN(C)C(=O)c1ccc(NC(=O)c2ccccc2-c2ccccc2)cc1`: the largest response in the series, negative = inhibition is -2.24%.
On the same count and under the same terms, to `O=C1COc2ccc(S(=O)(=O)Nc3ccc(OC(F)(F)F)cc3)cc2N1` belongs 25.6%; to `CN(C)C(=O)Cn1c(=O)n(S(=O)(=O)c2ccccc2)c2ccccc21`, -0.847%; to `NS(=O)(=O)c1ccc(CNC(=O)c2cccc(Oc3ccccc3)c2)cc1`, 5.75%.
For `CSc1nc(C)cc(SC(C(C)=O)C(=O)Nc2ccccc2)n1` (centres undefined), the Potency was 50.1 µM (active).
Consider `C/C(=N\NC(N)=S)c1ccncc1`, for which the Potency is 79.4 µM (active).
As to `COc1ccc(N2C(=O)CC(SC(C)C)C2=O)cc1` (centres undefined), the largest response in the series, negative = inhibition was 7.97%.
On to `COC(=O)C1=C(C)NC(=O)NC1/C=C/c1ccccc1` (centres undefined), for which the largest response in the series, negative = inhibition was 6.06%.
On to `O=C(CN1CCN(S(=O)(=O)c2ccc(Cl)s2)CC1)NCc1ccc(Cl)cc1`, for which the Potency was 56.2 µM (active).
As for `O=C(Nc1ccncc1)Nc1ccc(F)cc1`, the largest response in the series, negative = inhibition is 14.5%.
With `O=C1CCCN1CCCNC(=S)Nc1ccc(F)c(Cl)c1`, the Potency is 14.1 µM (active).
For the compound `COc1cccc(-n2c(=S)sc3c(=O)n(-c4ccccc4C)c(SCC(=O)O)nc32)c1`, the largest response in the series, negative = inhibition was 4.84%.
Regarding `O=[N+]([O-])c1cccc(/C=N/Nc2ncc(Br)cn2)c1`, the largest response in the series, negative = inhibition is 16.8%.
With `O=C(N/C(=C\c1ccc([N+](=O)[O-])cc1)C(=O)N1CCOCC1)c1cccc(Br)c1`, the largest response in the series, negative = inhibition was 3.86%.
For `O=C(O)c1cc2c(cc1NC(=O)c1c(F)cccc1Cl)OCCCO2`, the largest response in the series, negative = inhibition is 14.9%.
Same read-out and setting: with `O=C(Nc1cc(C(F)(F)F)ccc1Cl)c1cc(C2CC2)on1` the figure was 15.4%.
In the case of `O=C(Cn1cnc2ccccc21)N/N=C/c1ccco1`, the largest response in the series, negative = inhibition was 15.1%.
Same read-out and setting: with `CC(=O)N(CCCN(C)C)c1nc2ccc(C)cc2s1` the figure was 15.8%; with `CCOc1cc(-c2cc(-c3ccc(NC(C)=O)cc3)nc(N)c2C#N)ccc1O`, 10.7%.
Turning to `CN1CCN(CCCCOc2ccccc2-c2ccccc2)CC1`, the Potency is 56.2 µM (active).
`CNc1nnc(-c2ccco2)s1`: the largest response in the series, negative = inhibition is 5.68%.
For `Fc1ccccc1COc1ccccc1CNCc1ccncc1`, the largest response in the series, negative = inhibition is -8.76%.
